40 compounds from PubChem BioAssay (Tox21) can be followed below.

Results filed as inconclusive are left out. Calls of active or inactive are those of the source. The call rests on the fitted dose curve; in most records, active means well fitted inhibition curve with a large enough effect in the repeat runs; inconclusive means weak or mixed curves; inactive means no such curve, though single readings can be large or run the other way.
On the % scale 0 is the no-effect control and ±100 the full control effect; potency means the concentration at half of the fitted maximal effect.

Chain of Cytochrome P450 2D6 (Homo sapiens) (P10635 whole entry, looked up): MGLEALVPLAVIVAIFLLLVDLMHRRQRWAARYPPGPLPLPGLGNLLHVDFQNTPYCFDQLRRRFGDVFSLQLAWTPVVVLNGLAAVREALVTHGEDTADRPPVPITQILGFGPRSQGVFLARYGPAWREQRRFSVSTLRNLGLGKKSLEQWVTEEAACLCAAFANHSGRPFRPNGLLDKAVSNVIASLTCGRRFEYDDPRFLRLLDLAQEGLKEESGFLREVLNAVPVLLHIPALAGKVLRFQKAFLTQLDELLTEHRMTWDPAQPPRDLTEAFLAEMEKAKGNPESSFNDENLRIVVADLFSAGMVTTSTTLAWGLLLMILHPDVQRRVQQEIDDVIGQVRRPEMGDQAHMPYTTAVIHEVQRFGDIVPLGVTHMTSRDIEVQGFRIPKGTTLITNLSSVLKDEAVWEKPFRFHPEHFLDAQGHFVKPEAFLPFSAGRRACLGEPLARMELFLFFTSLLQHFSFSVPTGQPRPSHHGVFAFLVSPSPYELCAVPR

The assay addresses Cytochrome P450 2D6 (Homo sapiens) (UniProt P10635). Briefly: Cytochrome P450 Family 2 Subfamily D Member 6 (CYP2D6) small molecule antagonists: luciferase reporter qHTS assay (AID 1671196). Further: nearly all actives have a fitted effect of over 50% in size. The conditions noted are these: P450-Glo CYP2D6 enzyme assay, luciferin luminescence, 1 h; series mostly up to 115 µM; activity change, negative = inhibition: at the top concentration. An excerpt: U.S. Tox21 Program National Center for Advancing Translational Sciences [NCATS] U.S. Environmental Protection Agency [EPA] National Institutes of Environmental Health Sciences [NIEHS] National Toxicology Program [NTP] U.S. Food and Drug Administration [FDA] Tox21 Assay Overview: Cytochrome P450 (CYP) enzymes are membrane-bound hemeproteins that play a key role in metabolism of drugs and xenobiotics. Evaluation of the effect of chemicals on CYP isozymes is useful to minimize the adverse drug reactions and toxicities in drug development process. Tox21 chemicals were tested for their effect on CYP enzyme activities by using P450-Glo (TM) screening systems (Promega Corporation, Madison, WI). These systems provide a luminescent method containing proluciferin substrates and are converted to luciferin products by CYP isozymes. The luciferin products formed are detected with a luciferin detection reagent, and the amount of light produced is proportional to CYP activity. P450-Glo (TM) CYP2D6 screening system (Catalog. No. V9890) was used to detect the compounds that interfere in CYP2D6 activity.
Tox21 Assay Protocol Summary: Two ul of enzyme-substrate mix was dispensed into medium binding white/solid 1536-well plates (Greiner Bio-One North America Inc., Monroe, NC) using a BioRaptr Flying Reagent Dispenser (FRD, Beckman Coulter, Brea, CA). […] The assay plates were incubated at room temperature for 10 min. Then 2 ul of NADPH regeneration solution was added to each well of the assay plates using an FRD and incubated at room temperature for 1 h. The reaction was stopped by adding 4 ul of detection reagent using an FRD and after 20 min incubation at room temperature the luminescence signal was measured using a ViewLux plate reader (Perkin Elmer, Shelton, CT). Data were expressed as relative luminescence units.
(A reporter such as luciferase makes a cellular process visible.)
On to `COc1ccc(/C(C)=C/C(=O)O)c(OC)c1`, for which the “activity change, negative = inhibition” value is 2.82% [at 53 µM] (inactive). The same measure, in the same setting: the same measure for `O=c1c2ccccc2oc2ccccc12`: -17.2% (inactive); for `CCC(C)CCCC(C)(C)O` (stereo not given): 0.757% (inactive). On the same count and under the same terms, the same measure for `COC(=O)C(C)(C)C`: 0.112% (inactive). As to `CC(C)=CCC/C(C)=C/C=N/O`, the Potency is 35.6 µM (active). Regarding `O=C(O)c1cc(C(=O)O)c(C(=O)O)cc1C(=O)O`, the “activity change, negative = inhibition” value is -19.3% (inactive).

As to `O=C(OCCCCCOC(=O)c1ccccc1)c1ccccc1`, the “activity change, negative = inhibition” value was -10.1% (inactive). Still for that read-out and setting: the same measure for `CCOC(OCC)OCC`: -4.65% (inactive); for `CCCC1CCCC(=O)O1` (stereo not given): -14.6% (inactive). On to `COc1ccc(C(=O)Nc2ccccc2)cc1[N+](=O)[O-]`, for which the Potency is 40.2 µM (active). For the compound `CC(=O)c1cccnc1`, the “activity change, negative = inhibition” value was -15.3% (inactive).

Turning to `CC(C)Cc1nccs1`, the Potency is 12.9 µM (active). Regarding `Cc1ccccc1CCO`, the “activity change, negative = inhibition” value is -8.62% (inactive). On to `C/C=C1\[C@H]2C=C(C)C[C@]1(N)c1ccc(=O)[nH]c1C2`, for which the “activity change, negative = inhibition” value was -5.34% [at 53 µM] (inactive). For `O=C(O)c1ccc2c(c1)nc(C(=O)NC1CCN(C3CC3)CC1)n2Cc1cc(-c2ccc(Cl)s2)on1`, the activity change, negative = inhibition was -3.64% [at 23.6 µM] (inactive). For `O=C(O)c1cccc(C(=O)O)c1C(=O)O`, the Potency was 40.3 µM (active).

`N#C[C@@H]1CC(F)(F)CN1C(=O)CNC1CC2CCC(C1)N2c1ncccn1` (stereo not given in full): the Potency is 12.6 µM (active). Turning to `CC1(C)CC(O)CC(C)(C)N1[O]`, the “activity change, negative = inhibition” value is -0.701% (inactive). Still for that read-out and setting: the value for `O=c1[nH][nH]c2ccccc12` was -11.8% (inactive); that for `O=C(O)CNc1ccccc1` was -12.4% (inactive); that for `O=P(c1ccccc1)(c1ccccc1)c1ccccc1` was -15% (inactive). Same read-out and setting: the value for `OCCCO` was 0.783% (inactive). The same measure, in the same setting: the same measure for `Cc1c(Cl)cccc1Nc1ccccc1C(=O)O`: -6.49% [at 53 µM] (inactive); for `CC(CCl)OC(C)CCl` (stereo not given): -0.629% (inactive).

In the case of `OCC(O)c1ccccc1` (stereo not given), the “activity change, negative = inhibition” value was -7.45% (inactive). On the same count and under the same terms, the value for `CNc1ccccc1` was 1.24% (inactive); that for `C=C[Si]1(C)O[Si](C)(C=C)O[Si](C)(C=C)O[Si](C)(C=C)O1` (stereo not given) was -1.42% (inactive); that for `CCC[Si](OC)(OC)OC` was 0.917% (inactive).

Turning to `CC(=O)Nc1ccn(C2COC(COC(=O)c3ccccc3)O2)c(=O)n1` (stereo not given), the “activity change, negative = inhibition” value was -9.31% [at 53 µM] (inactive). On to `C(/C=C/C=C/Nc1ccccc1)=Nc1ccccc1`, for which the Potency is 71 µM (active). Consider `Cc1cc(C)c(C)c(O)c1`, for which the “activity change, negative = inhibition” value was 0.142% (inactive). On the same count and under the same terms, the same measure for `Cc1cc(C)n(CO)n1`: -2.72% (inactive).

For `Cc1nc2sccn2c(=O)c1CCN1CCC(=C(c2ccc(F)cc2)c2ccc(F)cc2)CC1`, the Potency was 15.5 µM (active).

For the compound `COc1cccc([C@H](O)C2CCN(CCc3ccc(F)cc3)CC2)c1OC`, the Potency was 2 µM (active). For `OCCOc1cccc(OCCO)c1`, the “activity change, negative = inhibition” value is 2.53% (inactive). The same measure, in the same setting: the value for `O=C1C=CCCC1` was 1.06% (inactive); that for `O=C(C1CCCCC1)N1CC(=O)N2CCCc3ccccc3C2C1` (stereo not given) was -12.3% [at 53 µM] (inactive). `CCCCOc1ccc(N)cc1`: the Potency is 39.9 µM (active). For `Nc1nc(Cl)nc2c1ncn2[C@H]1C[C@H](O)[C@@H](CO)O1`, the “activity change, negative = inhibition” value is -1.52% (inactive). As for `CCn1nc(Cc2ccccc2)cc1C1CCN(C[C@H]2C[C@H](N(C)[C@@H](C(=O)O)C(C)C)C[C@@H]2c2cccc(F)c2)CC1`, the Potency was 35.6 µM (active).
